In article PMC8384837, “Expanding the binding specificity for RNA recognition by a PUF domain” one finds binding signal data, which are given here for seven sequences.

What all share (assay): yeast three-hybrid, YBZ-1, SC-Leu-His + 0.5 mM 3-AT, 4 days
Common to all, as to conditions: tags: N-Gal4 AD-HA kept; label: inside an RPR1-promoter hybrid RNA with tandem MS2 sites; ssRNA

One experiment deals with T1, PUM1 PUF domain R6-IFM (Homo sapiens, UniProt Q14671 828-1176, N1043I;Y1044F;Q1047M).
T1 sequence: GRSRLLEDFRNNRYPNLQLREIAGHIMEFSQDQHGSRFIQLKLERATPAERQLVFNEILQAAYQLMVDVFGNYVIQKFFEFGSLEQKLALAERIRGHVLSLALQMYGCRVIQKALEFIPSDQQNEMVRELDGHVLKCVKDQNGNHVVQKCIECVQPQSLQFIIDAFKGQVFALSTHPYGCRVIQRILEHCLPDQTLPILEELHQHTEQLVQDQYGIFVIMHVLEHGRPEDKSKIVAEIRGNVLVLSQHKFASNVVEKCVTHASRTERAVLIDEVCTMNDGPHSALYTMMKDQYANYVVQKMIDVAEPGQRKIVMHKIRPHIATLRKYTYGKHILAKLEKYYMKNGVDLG
The essentials: (§1)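 The interaction score is the log change in variant frequency from input to selection. Scores were computed in log2 with a pseudocount of 1 for absent variants, using Illumina sequencing of PCR-amplified repeat regions. The input came from four days on SC-Leu and the selection from four days on SC-Leu-His + 0.5 mM 3-AT. The cells were strain YBZ-1 (LexA–MS2 coat fusion, HIS3 reporter) co-expressing Pumilio-1 PUF domain libraries and matching RNA elements from a centromeric plasmid.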

A further experiment has as its target PUM1 PUF domain R1-HWR (Homo sapiens, UniProt Q14671 828-1176, S863H;R864W;Q867R). The essentials:
as §1

Another experiment concerns the target PUM1 PUF domain R8-QWC (Homo sapiens, UniProt Q14671 828-1176, N1122Q;Y1123W;Q1126C). The method in brief: as §1
In the next experiment the target is PUM1 PUF domain R8-MFR (Homo sapiens, UniProt Q14671 828-1176, N1122M;Y1123F;Q1126R). The method in brief:
as §1

A further experiment deals with PUM1 PUF domain R5-KGE (Homo sapiens, UniProt Q14671 828-1176, C1007K;R1008G;Q1011E). The essentials:
as §1

The target of a further experiment is PUM1 PUF domain R4-THL (Homo sapiens, UniProt Q14671 828-1176, N971T;Q975L). The essentials:
as §1

Another experiment concerns the target PUM1 PUF domain R3-PWN (Homo sapiens, UniProt Q14671 828-1176, C935P;R936W;Q939N). The method in brief:
as §1

A further experiment concerns the target PUM1 PUF domain R3-RAF (Homo sapiens, UniProt Q14671 828-1176, C935R;R936A;Q939F). The essentials:
as §1

Consider “GGCUAGAACUAGUGGAUCCCCCGGCGCCCGGCGGCUCGAGCCCGGGUAAGUGAAAAUAGUCUGCAUGCCGCCGGGCGCCAUGCCUGCAGGUCGACUCUAGAAAACAUG”, for which the binding signal in the experiment with PUM1 PUF domain R6-IFM was 6.96 log2 enrichment (interaction score).
As for “GGCUAGAACUAGUGGAUCCCCCGGCGCCCGGCGGCUCGAGCCCGGGUAAGUGUAAAUUGUCUGCAUGCCGCCGGGCGCCAUGCCUGCAGGUCGACUCUAGAAAACAUG”, the binding signal with PUM1 PUF domain R1-HWR was 3.32 log2 enrichment (interaction score).
For “GGCUAGAACUAGUGGAUCCCCCGGCGCCCGGCGGCUCGAGCCCGGGUAAGUGUAAAUCGUCUGCAUGCCGCCGGGCGCCAUGCCUGCAGGUCGACUCUAGAAAACAUG”, in the experiment with PUM1 PUF domain R1-HWR, the binding signal was 5.91 log2 enrichment (interaction score).
In the case of “GGCUAGAACUAGUGGAUCCCCCGGCGCCCGGCGGCUCGAGCCCGGGUAAGCGUAAAUAGUCUGCAUGCCGCCGGGCGCCAUGCCUGCAGGUCGACUCUAGAAAACAUG”, the binding signal with PUM1 PUF domain R8-QWC is 2.08 log2 enrichment (interaction score); with PUM1 PUF domain R8-MFR, 5.35 log2 enrichment (interaction score).
In the case of “GGCUAGAACUAGUGGAUCCCCCGGCGCCCGGCGGCUCGAGCCCGGGUAAGUGUAAAUAGUCUGCAUGCCGCCGGGCGCCAUGCCUGCAGGUCGACUCUAGAAAACAUG”, the binding signal was 3 log2 enrichment (interaction score) with PUM1 PUF domain R8-QWC; 3.78 log2 enrichment (interaction score) with PUM1 PUF domain R8-MFR; 2.24 log2 enrichment (interaction score) with PUM1 PUF domain R5-KGE; 4.66 log2 enrichment (interaction score) in the experiment with PUM1 PUF domain R4-THL; 2.55 log2 enrichment (interaction score) with PUM1 PUF domain R3-PWN.
With “GGCUAGAACUAGUGGAUCCCCCGGCGCCCGGCGGCUCGAGCCCGGGUAAGUGUCAAUAGUCUGCAUGCCGCCGGGCGCCAUGCCUGCAGGUCGACUCUAGAAAACAUG”, in the experiment with PUM1 PUF domain R5-KGE, the binding signal was 5.15 log2 enrichment (interaction score).
On to “GGCUAGAACUAGUGGAUCCCCCGGCGCCCGGCGGCUCGAGCCCGGGUAAGUGUAAUUAGUCUGCAUGCCGCCGGGCGCCAUGCCUGCAGGUCGACUCUAGAAAACAUG”, for which the binding signal in the experiment with PUM1 PUF domain R3-RAF is 3.3 log2 enrichment (interaction score).
